# “And” between values parts separate entries of the source, which are not always exact repeats. Equal entries are not always repeated. Hit rate of the full screen: of about 290,000 compounds, about 3,000 (1%) were called active. The list comes from a sample in which actives are over-represented; it also holds similar structures and randomly drawn compounds. Values without a mark were called inactive. No stated cut-off is given here; in the data, active means inhibition mostly above about 36% (no sharp cut-off); inactive means mostly below about 34%.
# Assay: NOD1 signaling inhibitors, primary screen, cell-based, luminescence, uHTS (AID 1578);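 further: HEK-293T reporter cells stimulated with the NOD1 agonist gamma-tri-DAP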
# Conditions: NOD1-driven NF-kB luciferase reporter cells, at 4 µM, active compounds read high
row,SMILES,inhibition
1,CC(=O)C1=C(C)NC(=O)NC1c1cccc([N+](=O)[O-])c1O (stereo not drawn),-9.2%
2,CCn1ncc(Br)c1C(=O)NC1CCCCCCC1,-9%
3,CC(C)(C)Nc1c([N+](=O)[O-])c(=O)sc2ccccc12,-30.9%
4,COCCOC(=O)C1=C(C)Nc2cc(=O)[nH]c(=O)n2C1c1cccc([N+](=O)[O-])c1 (stereo not drawn),5%
5,CCOc1ccc(N/C(=N/c2nc(C)cc(C)n2)NC(C)=O)cc1,-12%
6,COCCC(=O)N1CCC(Oc2ccc(C(=O)N3C[C@@H](C)O[C@@H](C)C3)cc2)CC1,-23.9%
7,COc1ccccc1N1CCN(C(=O)C(C)N(c2ccc(C)cc2)S(C)(=O)=O)CC1 (stereo not drawn),-7.9%
8,COC(=O)c1nn(-c2ccc3c(c2)CCN3C(C)=O)cc1O,78.5% (active)
9,CNC(=O)NC(=O)COC(=O)CCCOc1ccc(OC)cc1,4.1%
10,Cc1ccc(C(=O)CSc2ncnc3sc4c(c23)CCC(C)C4)cc1 (stereo not drawn),-2.7%
11,Cc1ccc2nc(NC(=O)CCCc3nc4ccccc4s3)sc2c1,-29%
12,N#Cc1c(N2CCCC(O)C2)nc(N)c2c(N)nc3c(c12)CC(=O)N3C12CC3CC(CC(C3)C1)C2 (stereo not drawn),72% (active)
13,COc1cccc(CNC(=O)C(C)n2nc(C)n3c(cc4occc43)c2=O)c1 (stereo not drawn),-11.7%
14,Cc1ccc(NC(=O)c2cncc(Br)c2)c([N+](=O)[O-])c1,5.4%
15,CC(=O)N(c1ccc(N(C(C)=O)S(=O)(=O)c2cccs2)cc1)S(=O)(=O)c1cccs1,3%
16,O=C(Nc1ccc(S(=O)(=O)N2CCCC2)cc1)c1cc(=O)c2ccccc2o1,-3.6%
17,Cc1ccccc1CSCCNC(=O)CCSc1ccccc1,71.3% (active)
18,CC(C)c1cccc(C(C)C)c1NC(=O)Cn1c(=O)cnc2ccccc21,-9.4%
19,CC(=O)Nc1ccc(NC(=O)C2(C)CC2(Cl)Cl)cc1 (stereo not drawn),-29.2%
20,C(=N\Nc1ccc2ccccc2n1)/c1ccc2c(c1)OCCO2,71.8% (active)
21,COc1ccc2nc(C)cc(N3CC(C)OC(C)C3)c2c1 (stereo not drawn),8.1%
22,CCOC(=O)N1CCN(C(=O)c2ccc(CSc3ccc(Cl)cc3)cc2)CC1,62.9% (active)
23,CCCCC(=O)N/N=C(/C)C1=C(C)C(C)(C)OC1=O,-20.4%

row,SMILES,inhibition
1,O=[N+]([O-])c1ccc(C2Nc3cccc4cccc(c34)N2)cc1,25.1%
2,COc1cccc(N2CCN(C(=O)c3cc4cc(Cl)ccc4[nH]3)CC2)c1,-4.9%
3,CCCCCC1CC(=O)N(Cc2ccc(Cl)cc2)C(=O)N1 (stereo not drawn),7.7%
4,CCOC(=O)N/N=C/c1c(C)c(C(=O)c2ccc(F)cc2)n2ccccc12,48.9% (active)
5,COc1ccc(COc2cc(-c3cccc(OC)c3)nc3ccc(NC(=O)c4ccc(OC)cc4)cc23)cc1,41.3%
6,OC(COC(c1ccc(Cl)cc1)c1ccc(Cl)cc1)CN1CCCC1 (stereo not drawn),-28.8%
7,CN(C)CCN(C(=O)c1cccc2ccccc12)c1nc2cc3c(cc2s1)OCO3,17.7%
8,O=Cc1cn(CCC(=O)O)nc1-c1cccc(Br)c1,-28.9%
9,COc1nc(OC)nc(N2CCC(C(=O)NCC3CCCCC3)CC2)n1,-10.9%
10,CC(CCN1CCOCC1)c1ccccc1 (stereo not drawn),-28%
11,C=CCn1c(Oc2cccc(C)c2)nc2c1c(=O)n(C)c(=O)n2C,-2.9%
12,COc1cc(S(=O)(=O)NCc2ccccc2)ccc1Br,-7.9%
13,CC(=O)N1CCN=C1SCc1ccccc1Cl,1.2%
14,CCNC(=S)N(Cc1cc2cc(C)c(C)cc2[nH]c1=O)C1CCCC1,-35%
15,CCN1CCN(CC(=O)c2c[nH]c3ccc(C)cc23)CC1,-10.6%
16,CC(C)c1ccc(C(=O)NCc2ccc(Cl)cc2)cc1,-22.8%
17,CCOc1ccc(-c2nnc3n2N=C(c2ccc(OC)cc2)CS3)cc1,4.9%
18,Cc1ccc2c(c1)C(c1ccc(F)cc1)N(C(=O)c1ccc(S(=O)(=O)N(C)C)cc1)CC(=O)N2 (stereo not drawn),3.7%
19,CC[C@@H]1CC=C[C@H]2[C@H]1C(=O)N(Cc1ccccc1)[C@H]2c1ccc(C(F)(F)F)cc1,-2.1%
20,CCn1nc(C)c(NC(=O)/C=C/c2cnn(C)c2C)c1C,11%
21,CCn1cc([N+](=O)[O-])c(C(=O)N2N=C(c3ccc4ccccc4c3)CC2c2ccccc2O)n1 (stereo not drawn),-40.2%
22,CC(=O)N/N=C(\C)CCc1ccccc1,-4.4%
23,COc1cccc(-c2nc(-c3ccccn3)no2)c1,65% (active)

row,SMILES,inhibition
1,Clc1cncc(Cl)c1N/N=C/c1ccncc1,75.3% (active)
2,NC(=O)N1N=C2/C(=C/c3ccccc3)CCCC2C1c1ccccc1 (stereo not drawn),-6.2%
3,COc1ccc2nc(C)cc(SCC(=O)O)c2c1,-24.8% and -30.8%
4,COc1ccc2c(CC(=O)Nc3ccccc3OC)coc2c1,57.6% (active)
5,O=C(NC1CCCCCCC1)c1cc(COc2ccc3ncccc3c2)on1,44.4% (active)
6,COc1ccc2nc(C)cc(SCC(=O)NNC(=O)COc3ccccc3)c2c1,9.9%
7,O=[N+]([O-])c1ccc(Cl)c(CN2CCN(c3ncccn3)CC2)c1,-27.2%
8,COc1cc(C(=O)Nc2scc(-c3ccccc3)c2C(=O)O)cc(OC)c1OC,-21.1%
9,Cc1ccc(CN2CCNC(=O)C2CC(=O)NCCCn2cccn2)o1 (stereo not drawn),-26.6%
10,COc1ccc(C2C=C(Nc3ccccc3)C(=O)N2c2ccccc2)cc1OC (stereo not drawn),4.9%
11,Cc1cc(Oc2ccc(N)cn2)ccc1Cl,4.5%
12,CCOC(=O)c1c(NC(=O)c2cccs2)sc2c1CCN(C(=O)OCC)C2,14%
13,COC(=O)C1(CC2CC(c3cccc(Br)c3)=NO2)CCN(C(=O)OC(C)(C)C)CC1 (stereo not drawn),43.4% (active)
14,O=C(OCCN1CCCCC1)c1cccc(F)c1,-21.9%
15,Cc1cc(C)c(-n2c(SCCS(=O)(=O)c3ccc(F)cc3)n[nH]c2=O)c(C)c1,69.7% (active)
16,O=C(Cn1c(C(F)(F)F)nc2ccccc21)N1CCCC1,-9.5%
17,O=C(COc1ccc(Cl)cc1)N1CCN(C(=O)c2ccccc2F)CC1,27.3%
18,CCC(=O)N1CCN(c2nc(C)nc3sc(C)c(C)c23)CC1,9.5%
19,Cc1cc2c3c(c1)C1(C(=O)N3C(C)(C)CC2C)C(C#N)=C(N)OC2=C1C(=O)CC(C)(C)C2 (stereo not drawn),-22.2%
20,Cc1ccc(OCC(=O)N2CCc3ccccc3C2)cc1,4.6%
21,O=C(NCc1nnc(SCC(=O)N2CCCC2)o1)c1ccccc1,-0.1%
22,COc1cccc(-c2nnc3sc(C4CCCCC4)nn23)c1,96.4% (active)
